Compounds without any hit were thinned out: in the full panel of roughly 79,000, 15% have a hit. Rule as the data show it: active = growth inhibition above about 70%; inactive = the rest.
How the values were obtained:
[1] = NCI Yeast Anticancer Drug Screen. Data for the rad50 strain (AID 155);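 also: 0% = growth of vehicle-only cultures of the same strain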; settings: S. cerevisiae rad50 strain growth inhibition; at 50.0 µM; hits give high values
How it was run: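 Yeast carrying a defined DNA repair defect were exposed to test compounds, and growth was compared with vehicle-treated controls to give percent inhibition.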

[2] = NCI Yeast Anticancer Drug Screen. Data for the mec2-1 strain (AID 157); settings: S. cerevisiae mec2-1 strain, at 50.0 µM, hits give high values
How it was run: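 Compounds were applied to mec2-1 yeast cells. Their growth was then compared with that of vehicle-treated cultures to give growth inhibition.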

[3] = NCI Yeast Anticancer Drug Screen. Data for the sgs1 mgt1 strain (AID 161);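 also: 0% = growth of cultures given vehicle only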; settings: S. cerevisiae sgs1 mgt1 strain, at 50.0 µM, hits give high values
How it was run: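 Compounds are added to genetically altered yeast, and growth is compared with cultures given vehicle alone to give percent inhibition.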

[4] = NCI Yeast Anticancer Drug Screen. Data for the cln2 rad14 strain (AID 165);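 also: 0% = growth equal to vehicle treated cultures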; settings: S. cerevisiae cln2 rad14 strain, at 50.0 µM, hits give high values
How it was run: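 Strain: cln2 rad14 yeast, altered in cell cycle control and DNA damage repair. Read-out: growth inhibition vs vehicle.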

[5] = NCI Yeast Anticancer Drug Screen. Data for the bub3 strain (AID 167); settings: S. cerevisiae bub3 mutant strain, at 50.0 µM, hits give high values
How it was run: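 Compounds were applied to a genetically altered yeast strain carrying a cell-cycle control defect. Growth inhibition was scored against vehicle-treated controls.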

[6] = NCI Yeast Anticancer Drug Screen. Data for the mlh1 rad18 strain (AID 175); settings: S. cerevisiae mlh1 rad18 strain growth inhibition; at 50.0 µM; hits give high values
How it was run: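 A repair-deficient yeast strain is exposed to test compound, and growth is scored relative to vehicle-treated controls.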

Measured: growth inhibition

C=C(C)Cc1cc(C(CC)C(CC)c2ccc(O)c(CC(=C)C)c2)ccc1O (configuration not stated)
inactive: [1] 18.6% | [2] 20.4% | [3] 47.2% | [4] 34.3% | [5] 6.25% | [6] 46%

CC(C)CC1CC(=O)NC1C(=O)O (configuration not stated)
inactive: [1] -14.2% | [2] 0.35% | [3] -13.2% | [4] -26.1% | [5] -0.85% | [6] -28.9%

COC(=O)C1(C(=O)OC)O[C@@H](c2ccccc2)[C@H]2C(=O)N(C)C(=O)[C@H]21
inactive: [1] 7.05% | [2] 0.9% | [3] 7.45% | [4] 8.8% | [5] -1.1% | [6] 13.8%

C1CSCCSCCCSC2CCCCC2SC1 (configuration not stated)
inactive: [1] 22.1% | [2] -0.3% | [3] -8.35% | [4] 17.4% | [5] 5% | [6] 2.15%

COc1ccc(/C=C2\Oc3cc(OC(C)=O)ccc3C2=O)cc1
inactive: [1] -66.9% | [2] -44.6% | [3] -15.2% | [4] 12.2% | [5] -14.6% | [6] -21.8%

COc1ccc(CCN(C)C(c2ccccc2)c2ccccc2)cc1OC
inactive: [1] -2.8% | [2] -6.65% | [3] 10.9% | [4] 3.75% | [5] 4.75% | [6] 3.3%

COC(=O)C1C2C=CC(C1C(=O)O)C1C(Br)=C(Br)C21 (configuration not stated)
inactive: [1] 20.4% | [2] 10.9% | [3] -8.05% | [4] -10.1% | [5] 1.9% | [6] -8.45%

C/C(=N/N)c1sc(-c2nc(C)c(/C(C)=N\N)s2)nc1C
inactive: [1] 32.9% | [2] -31.1% | [3] -26.9% | [4] -16% | [5] -18.1% | [6] -11.3%

NC(CCC(N)C(=O)O)C(=O)O (configuration not stated)
inactive: [1] -25.4% | [2] -20.6% | [3] -25.2% | [4] -13.5% | [5] -13.1% | [6] -18.1%

O=c1ccn(-c2ccccn2)c(=O)n1-c1ccccn1
inactive: [1] 18.9% | [2] -15.9% | [3] 2.95% | [4] 24.3% | [5] -6.35% | [6] -31.8%

Cc1nn(C(=O)c2ccc(Cl)cc2)c2c1C(c1ccccc1[N+](=O)[O-])SC(N)=N2 (configuration not stated)
inactive: [1] -9.6% | [2] -1.5% | [3] 7.05% | [4] 33% | [5] 27.6% | [6] -9.05%

COc1cc(OC)c(N=Nc2c(N)nc(N)[nH]c2=O)cc1Cl
inactive: [1] 4.95% | [2] 14.6% | [3] 7.5% | [4] -12.1% | [5] 8.3% | [6] -1.4%

C=CC(=O)OCC(C)(C)[N+](=O)[O-]
inactive: [1] 18.4% | [2] 15.7% | [3] 12.8% | [4] 2.35% | [5] -3.65% | [6] 1.55%

CCN=c1c([N+](=O)[O-])c(NC(=O)c2ccccc2)sn1CC
inactive: [1] -9.1% | [2] -5.65% | [3] -5.5% | [4] 28% | [5] -7.75% | [6] -5.7%

COC(=O)c1cc(Cl)ccc1NC(=O)C1CCCCC1
inactive: [1] 4.75% | [2] 15.8% | [3] 23% | [4] 27.8% | [5] 15.2% | [6] 36%

O=C1CC[C@H]2[C@@H]3N1c1ccccc1[C@@]31CCN3C/C(=C/CBr)[C@@H]2C[C@H]31
inactive: [1] 21.4% | [2] -3.05% | [3] 6.25% | [4] 19.4% | [5] -1.8% | [6] 11.1%

COC(=O)c1ccc(C(=O)OC)c2nc3cc(C)c(C)cc3nc12
inactive: [1] -0.7% | [2] 20.7% | [3] 0.1% | [4] -7.1% | [5] 5.35% | [6] 12%

COC(=O)N/N=C(\c1ccc(OC)cc1)C(c1ccc(OC)cc1)C1(O)C(=O)Nc2c(C)cc(Cl)cc21 (configuration not stated)
inactive: [1] 20.1% | [2] 14.8% | [3] -4.35% | [4] -30.6% | [5] 18.6% | [6] 18.6%

CC(=O)NC(Cc1ccc(OC(C)=O)c(OC(C)=O)c1)C(C)=O (configuration not stated)
inactive: [1] -10.4% | [2] 9.7% | [3] -0.7% | [4] -8.3% | [5] -10.6% | [6] 6%

CCOc1ccccc1Nc1nc(C)c(C(=O)CC(=O)C(=O)Nc2ccccc2)s1
inactive: [1] 45.9% | [2] 5.4% | [3] 28.2% | [4] 9.45% | [5] 29.9% | [6] 12.9%

CCCCCCCCCCCc1noc2c1C(=O)C(O)CC2 (configuration not stated)
inactive: [1] 36.5% | [2] -3.05% | [3] -1.05% | [4] 40.4% | [5] -69% | [6] 5.25%

O=C(N/N=C/c1ccccc1F)c1ccncc1
inactive: [1] 1.1% | [2] 5% | [3] -0.95% | [4] -24.4% | [5] -7.65% | [6] 23.9%

C=CCCCCC1CCC2CCC(CCCCC=C)N12 (configuration not stated)
inactive: [1] 40.8% | [2] 28.4% | [3] 38.6% | [4] 42.5% | [5] 49.4% | [6] 35.9%

O=C(NCCNCCCNC(=O)c1cc(-c2ccccc2)nc2ccccc12)c1cccc(O)c1O
inactive: [1] 8.4% | [2] 22.6% | [3] 33.1% | [4] 22.6% | [5] 49.5% | [6] 44.2%

CCOC(=O)C1Oc2ccccc2OC1C (configuration not stated)
inactive: [1] 24.5% | [2] -15.7% | [3] 9.45% | [4] 12.9% | [5] 16.3% | [6] 3.85%

CCCCCCCCCCCC(=O)Nc1ccc(C(C)C)cc1
inactive: [1] 4.75% | [2] -7.6% | [3] -13.3% | [4] 18.3% | [5] 21.2% | [6] -12.8%

CC12CCC3C(CCC4CC(O)(C(=O)O)CC43C)C1CCC2O (configuration not stated)
inactive: [1] -16.9% | [2] -3.05% | [3] -19.9% | [4] 5.15% | [5] -7.55% | [6] -19.3%

NNC(=O)CCC(=O)Nc1ccc(Cl)cc1Cl
inactive: [1] -19.9% | [2] 0.65% | [3] -8.25% | [4] 26.9% | [5] 5.1% | [6] 30.9%

O=C(C1OC1c1cccc([N+](=O)[O-])c1)C12CC3CC(CC(C3)C1)C2 (configuration not stated)
inactive: [1] 12.5% | [2] 32% | [3] 37.2% | [4] 17.1% | [5] 53% | [6] 54.5%

O=C1N(Cl)C2C(N1Cl)N(Cl)C(=O)N2Cl (configuration not stated)
inactive: [1] 5.35% | [2] -9.55% | [3] -18.4% | [4] -2.9% | [5] 2.95% | [6] -12.6%

C#CCOc1c(C(=O)OCC)c(=O)n(C)c2ccccc12
inactive: [1] -10% | [2] -17.1% | [3] 12.8% | [4] 9.4% | [5] 3.55% | [6] 1.7%

CC1(C)N=C(/C=N/O)C(C)(C)N1O
inactive: [1] 6.65% | [2] 0.55% | [3] 6.15% | [4] 6.3% | [5] -4.95% | [6] -18.7%

O=C1CC2CCCCC2CC1c1ccc(OCc2ccccc2)c(OCc2ccccc2)c1 (configuration not stated)
inactive: [1] -6.7% | [2] -0.25% | [3] 23.6% | [4] 9.1% | [5] -3.55% | [6] -13.7%

Clc1ccc(CNc2ncnc3nc(Cl)[nH]c23)cc1
inactive: [1] -14.4% | [2] -14.9% | [3] -4.6% | [4] -41.2% | [5] -10.2% | [6] -23.9%

N#CC(/C(=N/NC(N)=S)C(=O)Nc1cccc(Cl)c1)c1ccccc1 (configuration not stated)
inactive: [1] -23.9% | [2] 13.8% | [3] 10.4% | [4] 18.3% | [5] 12.9% | [6] 31.2%

ON=C1CCN(c2ccccc2)CC1
inactive: [1] 10.3% | [2] -30.5% | [3] -10.4% | [4] -44.1% | [5] 1.6% | [6] -18.4%

O=C(CC(=O)N(C(=O)c1ccccc1)c1ccc(Cl)cc1)N/N=C\c1ccccc1O
inactive: [1] 1.35% | [2] -5.4% | [3] 5.45% | [4] -1.85% | [5] 19.9% | [6] -15.4%

CC(C)CC(N)C(=O)OCN1C(=O)C2C3C=CC(C2C1=O)C1C2C(=O)N(COC(=O)C(N)CC(C)C)C(=O)C2C31 (configuration not stated)
inactive: [1] 16.1% | [2] 15.6% | [3] 5.05% | [4] 36.5% | [5] -0.05% | [6] 9.7%

NC(=O)c1ccc(=S)[nH]c1
inactive: [1] -8% | [2] -12.7% | [3] -7.55% | [4] -27.1% | [5] -6.1% | [6] 14.7%

CC1=CC(=O)[C@@H]2C[C@H]1C2(C)C
inactive: [1] 15.3% | [2] 12.8% | [3] -33.9% | [4] -2.9% | [5] -2.1% | [6] 22.2%

CC(=O)c1ccc[cH-]1.[Fe+2].c1cc[cH-]c1
inactive: [1] 13.5% | [2] 9.75% | [3] 12.9% | [4] 4.25% | [5] 23.2% | [6] 11.3%

CC(=O)C(/C=N\N=C(/C)c1cn[nH]c1C)=C(/C)O
inactive: [1] -54.8% | [2] -21.6% | [3] -18.7% | [4] -58.1% | [5] 8.6% | [6] -18.6%

Reference: PubChem BioAssay (NCI)
